Screening results as filed in PubChem.
p47phox inh = p47phox/p22phox peptide binding inhibitors, primary screen, biochemical, uHTS, NADPH oxidase regulatory subunit | fluorescence polarization, 2 h | inhibition, % at 24.7 µM | hit rate 0.53% among 220,000 | AID 1274, 2008;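 active means inhibition above about 30%, limit read from the data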;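 further: 0% = p47phox with labelled peptide and 100% = labelled peptide alone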
14-3-3 Bad PPI = inhibitors of 14-3-3 zeta/Bad binding, primary screen, biochemical, TR-FRET, bovine 14-3-3 zeta; 14-3-3 protein zeta/delta (Bos taurus), P63103; TR-FRET 14-3-3zeta/Dy647-pBad peptide displacement, 1 h; inhibition, % at 21.7 µM; hit rate 0.71% among 220,000; AID 781, 2007;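 active means inhibition above about 70%, limit read from the data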;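 further: 0% = full 14-3-3 plus peptide FRET controls and 100% = background without 14-3-3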
Target sequence (P63103 whole entry, looked up): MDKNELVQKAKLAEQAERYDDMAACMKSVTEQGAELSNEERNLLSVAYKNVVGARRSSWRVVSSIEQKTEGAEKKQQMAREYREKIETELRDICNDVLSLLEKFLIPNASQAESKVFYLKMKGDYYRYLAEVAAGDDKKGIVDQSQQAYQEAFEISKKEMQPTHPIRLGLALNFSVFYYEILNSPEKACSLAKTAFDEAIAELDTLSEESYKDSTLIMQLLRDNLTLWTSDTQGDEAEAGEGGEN
Mcl1-Noxa inh = Mcl-1/Noxa binding inhibitors, primary screen, biochemical, TR-FRET, 1536-well | TR-FRET Mcl-1/Noxa peptide binding, 2 h | AID 1022, 2008 | hit rate 1.5% among 220,000 | inhibition, % at 21.7 µM | Induced myeloid leukemia cell differentiation protein Mcl-1 (Homo sapiens), Q07820;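 active means compounds that cut the protein-peptide binding signal by more than 50% relative to plate controls in a single-dose test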;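 further: His-tagged Mcl-1 with rhodamine Noxa BH3 peptide and terbium anti-His antibody; 0% = Mcl-1 plus Noxa peptide wells and 100% = peptide-only wells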
Target sequence (Q07820 whole entry, looked up): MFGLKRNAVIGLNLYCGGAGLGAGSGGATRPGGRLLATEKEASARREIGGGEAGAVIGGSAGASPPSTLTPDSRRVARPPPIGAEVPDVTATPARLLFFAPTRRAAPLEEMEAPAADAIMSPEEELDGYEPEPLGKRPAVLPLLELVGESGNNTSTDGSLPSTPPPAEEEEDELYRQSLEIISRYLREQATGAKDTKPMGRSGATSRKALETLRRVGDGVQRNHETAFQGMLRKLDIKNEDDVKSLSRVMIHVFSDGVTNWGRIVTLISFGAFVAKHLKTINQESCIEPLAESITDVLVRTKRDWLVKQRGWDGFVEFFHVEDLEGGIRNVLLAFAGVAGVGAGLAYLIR
Bim-Mcl-1 = inhibitors of Bim peptide binding to Mcl-1, primary screen, biochemical, bead-based flow cytometry, multiplex; Induced myeloid leukemia cell differentiation protein Mcl-1 (Homo sapiens), Q07820; hit rate 0.1% among 190,000; inhibition, % at 10 µM; Bim peptide-Mcl-1 binding; in the data active means inhibition above about 40%;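 further: 0% = no compound tracer wells and 100% = peptide blocker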
Mcl1-Bid inh = Mcl-1/Bid binding inhibitors, primary screen, biochemical, TR-FRET, 1536-well; TR-FRET Mcl-1/Bid-Dy647 peptide binding; inhibition, % at 21.7 µM; hit rate 0.97% among 220,000; AID 1021, 2008;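 active means compounds that cut the binding signal by more than half at the single screening dose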;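 further: His-tagged Mcl-1 with europium anti-His antibody binding Bid BH3 peptide; 0% = Mcl-1 plus peptide wells and 100% = peptide-only wells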
* = called active by the depositor; / = no result given; [ ] = dose if it differs, or a comment. An excerpt weighted towards active compounds, which were near 3.1% of everything screened.

SMILES	p47phox inh	14-3-3 Bad PPI	Mcl1-Noxa inh	Bim-Mcl-1	Mcl1-Bid inh
O=C(COc1ccc([N+](=O)[O-])cc1)NCc1cccnc1	3	-11	14	-1	3
O=C(O)c1cccc(Cn2c(Cl)c(/C=N/NC(=O)c3cc4ccccc4cc3O)sc2=O)c1	-59	9	87*	/	50
CCN1CCCC(Sc2nc3c([nH]2)c(=S)n(C)c(=O)n3C)C1 (stereo not drawn)	-4	-6	0	/	-159
C=C(C)C1CC=C(C)/C(=N/NC(=O)c2ccoc2C)C1 (stereo not drawn)	-12	-4	-10	-3	-38
COc1cccc(C(=O)NC2CC3CCCC(C2)N3CC(=O)Nc2ccccc2)c1 (stereo not drawn)	58*	83*[fluorescence artefact?]	66*	1	54*
Cc1ccc(C)c(NS(=O)(=O)c2ccc3[nH]c(=O)[nH]c3c2)c1	-2	-6	2	/	-16
Cc1ccc(-c2cc(-c3ccco3)c(C#N)c(=O)[nH]2)cc1	-31	26	68*	/	-32
CC(Oc1ccc2ccc(=O)oc2c1)C(=O)c1ccccc1 (stereo not drawn)	2	33	-4	-6	52*
O=C(Nc1ccc2oc(-c3cccnc3)nc2c1)c1ccco1	-9	-1	38	0	-17
COc1ccc(OC)c(/C=N/NC(=O)CSc2cc(C)nc3c(OC)cccc23)c1	14	86*	39	0	35
COc1ccc(C)cc1-n1nnnc1SCC(=O)NC(=O)NCc1ccco1	-11	3	62*	-2	42
O=C(N=C1SCC(=O)N1c1ccccc1Cl)c1ccccc1	-61	-17	4	-2	-28
COc1ccc(N2CCN(C(=O)CC34CC5CC(CC(C5)C3)C4)CC2)c([N+](=O)[O-])c1	5	-3	6	-5	0
CCCCC(=O)Nc1cccc(NC(=O)c2ccc3c(c2)OCO3)c1	6	-3	24	-3	63*
CC1(C)CC(CCNC(=O)CCl)(c2ccccc2)CCO1 (stereo not drawn)	-8	1	-6	/	-1
COC(=O)c1cc(NC(=S)NCc2ccc(Cl)cc2)cc(C(=O)OC)c1	-10	-2	15	-4	97*
COCC(O)CSc1nc(C)[nH]c1[N+](=O)[O-] (stereo not drawn)	-7	-11	26	0	87*
O=S(=O)(Cc1cc(Cl)nc(-c2ccncc2)n1)c1ccccc1	6	16	81*	0	32
O=c1oc(-c2ccc(Cl)c(Cl)c2)nn1-c1ccc(C(F)(F)F)cn1	-18	-2	7	/	-5
CN1CCN(C(=S)NC(=O)c2ccc(Cl)cc2)CC1	-9	24	68*	-2	-33
CC(C)N(C)CCOC(=O)/C=C/c1ccccc1	38*	24	1	-5	-16
O=c1nc2sc3ccccc3n2c(=O)n1-c1ccc(Cl)cc1	12	3	13	1	1
Cc1cccc(-n2ncc(C#N)c2N)c1	172*	/	-12	-2	-38
CCOc1ccccc1CN1CCN(S(=O)(=O)CC)CC1	12	94*	20	2	39
CSCC[C@H](NC(=O)c1nn(C)c(=O)c2ccccc12)c1nc2ccccc2[nH]1	-11	-14	7	0	-58
SMILES	p47phox inh	14-3-3 Bad PPI	Mcl1-Noxa inh	Bim-Mcl-1	Mcl1-Bid inh
COc1ccc(-c2nnc(-c3ccc(Br)o3)o2)cc1OC	-14	9	8	-4	-2
CCOc1ccc(CN2CCC(C(=O)N3CCN(c4ccccc4F)CC3)CC2)cc1OC	-8	74*	20	-2	34
CCO[C@H]1OC(C(=O)N2CCN(C)CC2)=C[C@@H](C)[C@@H]1CCCO	-8	-9	-4	-7	-3
Cc1cc2cc(CNC(=O)c3ccc(Br)o3)ccc2n1C	14	7	59*	/	-81
C1CC(CN2CCOCC2)CN(c2nc3nonc3nc2N2CCSCC2)C1 (stereo not drawn)	3	7	16	2	-9
COc1ccc(CC(=O)Nc2ccc(N3CCOCC3)cc2)cc1S(=O)(=O)N1CCOCC1	-6	4	8	/	-38
O=C1CN(C(=O)COC(=O)CNS(=O)(=O)/C=C/c2ccccc2)c2ccccc2N1	2	21	8	-4	58*
CCCCSc1nnc(CNC(=O)C23CC4CC(CC(C4)C2)C3)n1Cc1ccccc1	-6	2	17	-1	15
CC(C)(C)c1ccc(NC(=S)NCCc2ccccn2)cc1	-11	25	23	/	51*
COc1ccccc1N(C)S(=O)(=O)c1ccc(C(=O)OCC(=O)N2CCCCCC2)cc1	-2	-2	-6	-1	-3
Cc1ccc(C23CC4CC(CC(C(=O)N5CCOCC5)(C4)C2)C3)cc1	-15	-4	22	-3	58*
Cc1ccc2[nH]c3c(c2c1)CCN1C(=O)OC(C)(C)C31C (stereo not drawn)	-12	-6	68*	-1	-19
Cc1ccc(C)c(S(=O)(=O)Nc2ccc(O)c(Sc3ncn[nH]3)c2)c1	-8	5	8	/	-45
Cc1cc(=O)oc2cc(OCC(=O)N/N=C/c3ccccc3[N+](=O)[O-])ccc12	27	64	50	1	63*
COc1ccc(CC(=O)NCc2nnc(SCC(=O)Nc3nccs3)n2-c2ccccc2)cc1	-10	5	-5	1	-24
Cc1cc(C)n(-c2ccc(C(=O)Nc3cc(S(=O)(=O)N(C)C)ccc3Cl)cc2)n1	11	11	7	-4	19
Cc1cc(NC(=O)C2CC2)ncc1NC(=O)c1ccccn1	-1	-12	14	-2	-41
Cc1nc(-c2ccccc2O)n(-c2ccccc2)n1	-5	-3	12	-1	-6
O=c1c2ccccc2nc(/C=C/c2cccnc2)n1Cc1ccccc1	8	94*	31	2	91*
O=C(/C=C/c1ccccc1)NC(=S)Nc1ncccn1	1	19	68*	/	-76
O=C(O)c1csc(-c2ccc(Cl)cc2)n1	65*	-4	18	0	3
N=c1c(C(=O)NCC2CCCO2)cc2c(=O)n3ccccc3nc2n1Cc1cccnc1 (stereo not drawn)	1	11	12	-4	-13
C=CCOC(=O)/C(=C\c1ccccc1)NC(=O)c1ccc(C)cc1	-3	0	117*	1	-17
CCOC(=O)c1sc(NC(=O)CSc2nc3c(c(=O)n2-c2ccc(F)cc2)SCC3)c(C(=O)OCC)c1C	-15	-1	16	-3	-2
On1nnc2cc(C(F)(F)F)ccc21	-5	-4	0	0	-15
Brc1ccc(C2=Nc3cccc4cccc(c34)N2)o1	-2	-13	55*	0	-34
Cc1ccc2nc(NC(=O)[C@H](C)N3C(=O)C4CC=CCC4C3=O)sc2c1 (stereo partly drawn)	-3	-3	9	2	-6
CNC[C@H](O)c1ccc(O)c(O)c1	51*	2	15	0	-6
CCO[C@@H]1OC(C(=O)N2CCN(Cc3ccccc3)CC2)=C[C@H](c2csc3ccccc23)[C@H]1CCCO	/	2	4	0	12
